Only some compounds are listed: those with a hit (about 6.6% of all), similar ones and a draw of the others.
MCF10A rereplic: DNA re-replication induction in MCF 10a cells; actives 2.9% (n = 350,000); AID 624296; MCF 10A DNA re-replication, Hoechst nuclear intensity, 48 h; Potency, µM (titrated, usually from 46.1 µM), for inactives: at the top dose activity, positive = re-replication, most hits filed as activators; also: % of control where 0% means no effect; nearly all actives have a fitted effect of over 50% in size
KB-3-1 tox: KB-3-1 parental cell cytotoxicity; KB-3-1 viability, CellTiter-Glo ATP luminescence, 72 h; Potency, µM (highest dose often 46.1 µM), hits mostly cytotoxic; actives 1.4% (n = 400,000); also: % is scaled to controls: 0 for no effect and ±100 for the full control effect; nearly all actives have a fitted effect of over 60% in size
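Here the drug-naive KB-3-1 line serves as comparator for MDR sub-line selectivity; cells received compound titrations, 72 h at 37 °C, then CellTiter-Glo readout.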
RGS4 inh: inhibitors of human regulator of G protein signaling 4 | actives 0.039% (n = 390,000) | Potency, µM (doses to about 114 µM), inactives show at the top dose activity change, negative = inhibition, usual class: inhibitors | P49798 | Transcreener GDP fluorescence polarization, RGS4-accelerated GTP hydrolysis | AID 504845; also: % is scaled to controls: 0 for no effect and ±100 for the full control effect; nearly all actives have a fitted effect of over 75% in size
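MLSMR compounds (23 nl, pin-transferred) preincubated 10 min at room temperature with a 500nM (2x) first reagent, then RGS4 at 900nM (2x) plus Transcreener GDP mix added; fluorescence polarization (620/688 nm) read before and after 90 min at 30 °C.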
KB-V1 cytotox: kills drug-selected multidrug resistant KB-V1 cells; KB-V1 MDR cells viability, CellTiter-Glo, 72 h; AID 1347076; actives 3.4% (n = 400,000); Potency, µM (highest dose often 46.1 µM), most hits filed as cytotoxic; also: % is scaled to controls: 0 for no effect and ±100 for the full control effect; nearly all actives have a fitted effect of over 60% in size
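Following 72 h at 37 degrees C with compound, KB-V1 cell viability was read by CellTiter-Glo luminescence, medium being phenol-red-free DMEM plus 10% FBS; concentration-response parameters came from normalized, curve-fitted qHTS data.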
SW480 rereplic: DNA re-replication induction in SW480 cells | actives 1.8% (n = 340,000) | Potency, µM (series often up to 46.1 µM), for the others: top-dose re-replication activation, most hits filed as activators | SW480 DNA re-replication, Hoechst DNA content imaging, 48 h | AID 624297; also: % of control where 0% means no effect; nearly all actives have a fitted effect of over 55% in size
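DNA re-replication was detected as more nuclei of elevated Hoechst intensity after 48 hr exposure to compound (23 nL pinned per well of 250 cells).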
TSG101-PTAP inh: blocks PTAP/TSG101 interaction to inhibit HIV-1 budding; Q99816; Fluorescence polarization, FITC-PTAP peptide / Tsg101 binding; Potency, µM (doses to about 115 µM), without a hit: at the highest dose activity change, negative = inhibition, hits mostly inhibitors; 340,000 tested, under 10 active; active = well fitted inhibition curve with a large enough effect in the main read-out, with a control signal flat, not every such curve was filed as active; inconclusive = small, poorly fitted or top-dose-only effect, or effect the other way, or a change in a side signal; inactive = no such curve, though single readings can be large or run the other way; also: % of control where 0% means no effect
Target sequence (Q99816 whole entry, looked up): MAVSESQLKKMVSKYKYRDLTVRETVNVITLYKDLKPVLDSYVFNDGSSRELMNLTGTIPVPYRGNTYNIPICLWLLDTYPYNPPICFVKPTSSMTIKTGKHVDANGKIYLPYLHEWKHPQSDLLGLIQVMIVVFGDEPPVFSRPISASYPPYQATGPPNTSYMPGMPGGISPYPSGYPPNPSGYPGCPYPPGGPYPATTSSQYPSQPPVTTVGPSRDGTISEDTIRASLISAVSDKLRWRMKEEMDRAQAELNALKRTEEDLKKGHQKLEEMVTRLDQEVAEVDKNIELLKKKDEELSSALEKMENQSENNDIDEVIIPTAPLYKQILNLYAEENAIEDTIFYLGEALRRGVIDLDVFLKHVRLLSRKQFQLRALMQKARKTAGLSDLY
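Tsg101 binding domain (10 uM final) was mixed with compound and a FITC-labeled PTAP peptide (50 nM final) in HEPES pH 7.5 buffer with NaCl, Tween 20, EDTA and TCEP; fluorescence polarization was read after 20 min at r.t.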
The depositor's hits bear a star; i = inactive; ? = inconclusive; / = not tested or not shown; ! = not confirmed by another sample; [ ] = remark or other dose. Unless noted, calls follow the shape of the dose curve; as a rule, active = well fitted curve in the direction sought with a large enough effect; inconclusive = small, poorly fitted or top-dose-only effect, or another doubt; inactive = no such curve, though single readings can be large; an effect the other way counts as inactive or inconclusive. Potency is read from the fitted curve at half-maximal effect.

SMILES | MCF10A rereplic | KB-3-1 tox | RGS4 inh | KB-V1 cytotox | SW480 rereplic | TSG101-PTAP inh
Cn1ccnc1SCC(=O)Nc1cc(Cl)ccc1Cl | / | i | -9% | i | / | /
O=C(CN1CCN(S(=O)(=O)c2ccc3c(c2)OCCCO3)CC1)N1CCc2ccccc21 | / | i | / | i | / | /
Cc1cccnc1CN1CCN(C(=O)c2cc(COc3ccc4ncccc4c3)on2)CC1 | ? | ? | 0% | 6.5µM* | 3% | 0%
COc1ccc2cc(C3CC(c4ccco4)=NN3S(=O)(=O)c3ccccc3)c(Cl)nc2c1 (configuration not stated) | 20% | i | 0% | 15µM* | -13% | 0%
O=C(CSc1nc2cc(Cl)ccc2s1)NC1CCCc2ccccc21 (configuration not stated) | ? | i | -1% | 16µM* | -4% | 0%
CCCc1c(NC(=O)Nc2ccc(Cl)cc2Cl)cnn1-c1ccccc1 | ? | ? | -2% | ? | 15µM* | -1%
O=C(CSC(=S)N1CCCCC1)Nc1nc(-c2ccccc2)c(-c2ccccc2)o1 | 6% | i | -35% | 23µM* | 12% | 0%
Cc1ccn2c(NCc3ccccc3)c(-c3cccc(SC4CCCCC4)c3)nc2c1 | 21µM* | ? | -15% | 21µM*! | -10% | 4%
Cc1cc(C)cc(-n2cnc3cc(C(=O)NCCc4ccccc4)ccc32)c1 | / | / | 6% | / | / | /
Cc1cc(SC#N)cc(C)c1NC(=O)CCl | ? | i | -52% | i | / | -3%
CC(=O)c1ccc(NC(=O)CCc2c(C)nn(-c3ccc4nnc(C)n4n3)c2C)cc1 | / | / | -17% | / | / | /
CC(OC(=O)c1cc2sccc2n1C)C(=O)NCC1CCCO1 (configuration not stated) | 6% | i | -31% | i | -2% | -3%
COc1ccc(-c2nnn(CC(=O)N3CCN(c4ccc(F)cc4)CC3)n2)cc1 | 0% | i | -11%[11.4 µM] | i | 2% | -3%
Cn1cc(O)nc1NC(=O)Nc1cccc(Cl)c1 | 1% | / | / | / | -6% | /
O=c1nc(/C=C/c2cc([N+](=O)[O-])ccc2Cl)cc(C(F)(F)F)[nH]1 | 3.3µM* | i | ? | ? | 7% | -7%
CCSC1=N/C(=C\c2cccnc2)C(=O)N1c1ccccc1 | ? | i | -18% | 18µM* | ? | -2%
Cc1cnc2ccc(I)cc2c1/C=C/c1ccc(N(C)C)cc1 | / | 12µM* | / | ? | / | /
CCN(C(=O)C1CCCN(S(=O)(=O)c2c(C)noc2/C=C/N(C)C)C1)c1cccc(C)c1 (configuration not stated) | / | i | 42% | i | / | /
Cc1cc(C)c(-c2csc(NC(=O)/C=C/c3cccs3)n2)c(C)c1 | ? | ? | 25% | 5.2µM* | ? | -10%
COCCn1c(N)c(C(=O)NCC2CCCO2)c2nc3ccccc3nc21 (configuration not stated) | ? | i | 5% | ? | 10µM* | 0%
Cc1c(N)c(C(C)(C)C)cc(C(C)(C)C)c1[N+](=O)[O-] | 18µM* | i | -33% | i | -66% | -1%
COc1cc(/C=C2\SC(=Nc3ccccc3)NC2=O)cc(Cl)c1O | 21µM* | i | -13% | i | ? | ?
COc1ccc2c(c1)C(=NN)c1cc(OC)ccc1-2 | -5% | i | -9% | 10µM* | 2% | -2%
O=C(OCc1ccco1)c1ccc2c(c1)N(Cc1cccc(F)c1)C(=O)c1ccccc1S2 | / | i | -26% | ? | / | /
CCCCCCCC(=O)N/N=C/c1cccnc1 | -4% | i | -16% | i | -10% | -4%
COc1cc2ccccc2cc1C(=O)N1CCN(c2nc3ccc(F)cc3s2)CC1 | / | / | 12% | / | / | /

Source: PubChem
